An excerpt weighted towards active compounds, which were near 2.9% of everything screened.
KKLEB tox: reduces viability of KKLEB cystic fibrosis airway cells | AID 602141 | activity change (cytotoxicity), % at 5 µM | KKLEB CF airway cells viability, ATPlite luminescence, overnight; hits give low values; cells stimulated with P. aeruginosa culture filtrate | 360,000 compounds, 0.36% hits;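 active means corrected activity change at or below -50% at 5 µM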
CF NFkB inh: blocks PAF-induced NF-kB reporter in cystic fibrosis cells | KKLEB NF-kB-GFP reporter, GFP fluorescence overnight | inhibition, % at 5 µM | 360,000 compounds, 0.86% hits;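 active means at least 50% inhibition at 5 µM, scaled per plate between neutral and stimulator controls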;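 further: PAF is a Pseudomonas aeruginosa culture filtrate used as stimulus; plate controls were PAF-stimulated DMSO wells for no effect and unstimulated DMSO wells for full effect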
Peg3 prom inh: inhibitors of Peg3 promoter; HeLa PEG-Prom luciferase reporter, luminescence, overnight; inhibition, % at 20 µM; 360,000 compounds, 1.7% hits; AID 588405;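 active means inhibition of at least 50% at 20 µM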
EBV LMP1 NFkB: Epstein-Barr LMP1 NF-kappaB reporter inhibition. LMP1-induced NF-kappaB luciferase reporter cells, luminescence. inhibition, % at 12.5 µM. 350,000 compounds, 0.69% hits. AID 504558; in the data active means inhibition above about 41%;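 further: 0% = neutral control wells and 100% = reference inhibitor control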
Shn3 3UTR inh: inhibitors of Schnurri-3 3'UTR reporter in osteoblasts | Clone20 osteoblast Shn3 3'UTR firefly luciferase, 24 h | inhibition, % at 12.5 µM | 360,000 compounds, 0.52% hits | AID 588674;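 active means mean inhibition of at least 75% with every replicate also reaching 75%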;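 further: 0% = median of neutral control wells and 100% = pilot-screen positive control compound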
TRPM1 prom inh: reduces MITF-dependent TRPM1 promoter luciferase signal; AID 488899; SK-MEL-5 TRPM1 promoter luciferase, 24 h; inhibition, % at 12.5 µM; 330,000 compounds, 0.83% hits;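 active means mean inhibition across replicates of 60% or more, whatever share of single replicates reaches that level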
An asterisk follows results filed as active; / = not tested or not shown; ! = not confirmed by another sample.

SMILES | KKLEB tox | CF NFkB inh | Peg3 prom inh | EBV LMP1 NFkB | Shn3 3UTR inh | TRPM1 prom inh
COc1ccc2[nH]c(C)c(CCN(Cc3cccs3)C(=S)Nc3ccc(F)cc3)c2c1 | -14 | 15 | -8 | 2 | 86* | 8
CC(=O)Nc1ccc(S(=O)(=O)NCCC(=O)NCCCc2ccccc2)cc1 | -3 | -13 | 5 | 8 | 9 | -10
COc1cc(OC)cc(-c2oc(=O)c3cc(OC)c(OC)cc3c2C(F)(F)F)c1 | -7 | -2 | 18 | -4 | -1 | 70*
O=C(Nc1cc(S(=O)(=O)N2CCOCC2)ccc1Cl)c1ccncc1 | 9 | 0 | 2 | 69* | -18 | 3
COCCCNc1ccn2nc(-c3ccc(Cl)cc3)cc2n1 | 0 | 7 | -223 | / | -10 | /
c1ccc(OCCNc2ccn3nc(-c4ccc(OCCN5CCOCC5)cc4)cc3n2)cc1 | -12 | 22 | 46 | / | 31 | /
Nc1c(N2CCCC2)cc(Cl)c2nonc12 | -4 | -8 | -9 | 3 | -15 | 74*
C/C(=N\NC(=O)c1ccc(F)cc1)c1ccccn1 | -10 | -7 | 15 | 5 | 89* | 44
O=C(N[C@@H]1C/C=C\C[C@H](CC(=O)N(CCO)Cc2ccccc2)C(=O)N[C@@H](Cc2ccccc2)COC1=O)OCC1c2ccccc2-c2ccccc21 | -4 | 5 | 68* | -18 | 32 | 4
C=CC(=O)Nc1cccc(Oc2ccnc(Nc3ccc(N4CCN(C)CC4)cc3)n2)c1 | -24 | 63* | 52* | 35 | 66 | 28
COc1cc2c(cc1OC)C(c1cc(Br)ccc1F)N(C(=O)CCl)CC2 (centres undefined) | -68* | 105* | 102* | -10 | 98* | 98*
COCCn1c(C)cc(C(=O)COC(=O)c2cccnc2SC)c1C | -6 | -10 | -154 | 7 | -8 | 11
CCCCCCCCCCOC(=O)Cn1c(COc2ccc(OC)cc2)[n+](C)c2ccccc21 | -22 | 34 | 105* | -4 | 94*! | 85*
Cc1cc(Br)ccc1NC(=O)CN(C)C(=O)C1CSC2(C)CCC(=O)N12 (centres undefined) | -11 | -1 | 19 | -3 | 2 | 6
CCN(C(=O)c1cccc(NC(=O)c2ccccc2)c1)C1CCCCC1 | -5 | 10 | 21 | 51* | 1 | 4
CCCS(=O)(=O)NC(=O)C1(C)CCN(C(=O)c2ccc3c(c2)OCO3)C1 (centres undefined) | -7 | -2 | -5 | / | -13 | /
Cc1cccc(CN2[C@H](COCc3ccccc3)C=CS2(=O)=O)c1 | -6 | -12 | 0 | / | -4 | /
Cc1ccc2nc(NC(=O)CCCC(=O)O)sc2c1 | -10 | 7 | 46 | 37 | 51 | 79*
CN(C)CC(O)c1ccc(C=Cc2ccc(Cl)cc2)cc1 (centres undefined) | -13 | 36 | 104* | -66 | -22 | 78*
O=C(c1ccccc1)c1ccc(CN2C(=O)c3ccccc3C2=O)o1 | 3 | 12 | -36 | 4 | -8 | 3
CC1(C2CC2)NC(=O)N(CC(=O)Nc2ccc(OC(F)F)cc2)C1=O (centres undefined) | 12 | -17 | 1 | -1 | -4 | /
CCn1c(SCC#N)nc2cc(S(=O)(=O)N3CCOCC3)ccc21 | 13 | -23 | 0 | -18 | -9 | 9
O=S(=O)(c1ccccc1)c1nnn2c1nc(NC1CCN(Cc3ccccc3)CC1)c1ccccc12 | -14 | 17 | 16 | -9 | 14 | -6
COc1cccc(-c2cnc3c(NC=O)cc(-c4cccc(NC(C)=O)c4)cn23)c1 | -14 | 15 | 48 | / | 5 | /
Cc1ccc(C)c(NC(=S)NC(NC(=O)Cc2cccc3ccccc23)C(Cl)(Cl)Cl)c1 (centres undefined) | -70* | 71* | 94* | -73 | 55 | 77*
SMILES | KKLEB tox | CF NFkB inh | Peg3 prom inh | EBV LMP1 NFkB | Shn3 3UTR inh | TRPM1 prom inh
O=C(CNC(=O)c1cc(-c2ccccc2)nn1-c1ccccc1)Nc1ccccc1Br | -4 | -3 | 19 | -7 | -14 | 2
CCOc1ccc(Nc2nc(N)nc(CCl)n2)cc1 | -68* | 80* | 77* | 14 | -35 | 16
CC(C)(C)c1ccc(C(=O)N2CCC2(C)C(=O)NCCC#N)cc1 (centres undefined) | -1 | 15 | 11 | / | 11 | /
CC(C)(C)N(NC(=O)Nc1ccc(Cl)c(Cl)c1)C(=O)c1ccccc1 | -21 | 39 | 61* | 9 | 24 | 2
Cc1cccc(-c2ccc3[nH]c4c(c3c2)CCN2C[C@@H]([C@H](C)O)[C@@H](N(C)C(=O)Nc3ccc(F)cc3)C[C@@H]42)c1 | -12 | 28 | 100* | -11 | 1 | /
CCOC(=O)c1c(NC(=O)Cc2cccs2)sc(C(=O)NC2CCCC2)c1C | -42 | 46 | 27 | 5 | -2 | 4
COc1ccc(C2=Nn3c(nnc3-c3ccccc3Cl)SC2)cc1OC1CCOC1 (centres undefined) | -25 | 38 | -49 | 11 | -12 | -4
CCCCC(=O)N(C)c1c(CC)nc2c(OCC(=O)N3CCOCC3)cccn12 | -9 | 21 | -3 | / | 8 | /
COC(=O)c1sccc1NC(=O)c1c(F)c(F)c(F)c(F)c1F | 2 | -14 | 67* | / | 14 | /
Oc1ccc(C[C@H]2CN([C@@H](Cc3cccc(O)c3)CN3CCC[C@@H]3CN3C(=S)NC[C@@H]3Cc3ccccc3)C(=S)N2CC2CCCCC2)cc1 | -18 | 48 | 105* | / | 64 | /
Cc1cc(C(=O)COc2cc(F)ccc2[N+](=O)[O-])c(C)n1C1CC1 | 6 | 2 | -43 | -2 | -18 | -7
COc1ccc(CNCCCn2cnc3c(SC)ncnc32)cc1 | 1 | -14 | 3 | 5 | -4 | /
O=C(NN=Cc1cccc2ccccc12)C(=O)NN=Cc1cccc2ccccc12 | 6 | -24 | 51* | -26 | 19 | 0
CCOc1ccc(C(=O)Nc2cc(-c3nc4ccccc4[nH]3)ccc2C)cc1[N+](=O)[O-] | -19 | 10 | 25 | 6 | -6 | 0
CCCSc1nc2cc(S(=O)(=O)N3CCOCC3)ccc2n1CC | 2 | -3 | 6 | 67* | 4 | 0
COc1cccc(-c2nn(-c3ccccc3)cc2C(=O)n2nnc3ccccc32)c1 | -22 | 10 | 50* | 1 | 61 | 7
CC1CN(c2cc(=O)n(-c3ccccc3)c(=O)[nH]2)CC(C)O1 (centres undefined) | 6 | -14 | 7 | 61* | -37 | 6
O=C(NCc1cc(Cl)cc(Cl)c1)c1csc([C@@H]2O[C@H](CO)[C@H](O)[C@H](O)[C@H]2O)n1 | 1 | 18 | -2 | / | 3 | /
O=C(CC[C@H]1O[C@@H](n2cnc3c(NC(=O)c4ccccc4)ncnc32)[C@H](O)[C@@H]1O)N[C@@H](CO)c1ccccc1 | -3 | -40 | -26 | / | -14 | /
CCN(CC)CCCNC(=O)c1ccc2c(Cl)c3c(nc2c1)CCCC3 | 4 | 3 | 61* | 9 | 0 | 37

Source: PubChem (several laboratories)
